In PubChem BioAssay AID1159580 (chemical genetic matrix, 2015):
Values joined by “and” are separate entries in the source; they are usually repeats but may differ in a detail not shown here. Equal values may be shown once. Among all 5,500 compounds or so, about 2,000 (36%) were called active. Roughly 18% stayed inconclusive and do not appear here. Rule as the data show it: active = normalized growth mostly below about 0.91 (no sharp cut-off); inconclusive = no clear call, values can overlap the other calls; inactive = mostly above about 0.92. The list shows a part of the results.

Experiment: chemical genetic growth profiling, strain panel (AID 1159580);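 also: tested at 20 µM; growth read once vehicle control cultures reached saturation at 30 °C; 1 = growth at the plate median or of vehicle wells; lower values mean less growth of the strain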
Settings: S. cerevisiae deletion strains, growth OD

Measured: normalized growth

COc1cc([C@H]2Oc3cc([C@H]4Oc5cc(O)cc(O)c5C(=O)[C@@H]4O)ccc3O[C@@H]2CO)ccc1O
inactive: locus YAL013W, strain DEP1, hits give low values 1 | locus YAL021C, strain ccr4, hits give low values 0.987 | locus YAL026C, strain drs2, hits give low values 1 | locus YAL030W, strain snc1, hits give low values 1.01 | locus YBL061C, strain skt5, hits give low values 1.01 | locus YBR009C, strain hhf1, hits give low values 1 | locus YBR021W, strain FUR4, hits give low values 1.06 | locus YBR023C, strain chs3, hits give low values 1.01 | locus YBR171W, strain sec66, hits give low values 1.02 | locus YBR229C, strain ROT2, hits give low values 0.991 | locus YBR231C, strain swc5, hits give low values 1.02 | locus YBR279W, strain paf1, hits give low values 1.01 | locus YCL011C, strain gbp2, hits give low values 1 | locus YCL016C, strain dcc1, hits give low values 0.992 | locus YCL029C, strain bik1, hits give low values 0.97 | locus YCL061C, strain MRC1, hits give low values 1.01 | locus YCL069W, strain vba3, hits give low values 1.01 | locus YCR088W, strain abp1, hits give low values 1.01 | locus YDL005C, strain med2, hits give low values 1.01 | locus YDL035C, strain GPR1, hits give low values 0.987 | locus YDL040C, strain nat1, hits give low values 1.01 | locus YDL074C, strain BRE1, hits give low values 0.986 | locus YDL101C, strain DUN1, hits give low values 0.989 | locus YDL134C, strain PPH21, hits give low values 1.01 | locus YDL185W, strain tfp1, hits give low values 0.964 | locus YDL192W, strain arf1, hits give low values 0.97 | locus YDR001C, strain nth1, hits give low values 1.01 | locus YDR069C, strain doa4, hits give low values 0.998 | locus YDR101C, strain arx1, hits give low values 0.976 | locus YDR137W, strain rgp1, hits give low values 0.996 | locus YDR150W, strain NUM1, hits give low values 0.969 | locus YDR159W, strain sac3, hits give low values 0.997 | locus YDR162C, strain NBP2, hits give low values 1.02 | locus YDR195W, strain ref2 1.02 | locus YDR297W, strain sur2, hits give low values 1.02 | locus YDR318W, strain mcm21, hits give low values 0.97 | locus YDR334W, strain swr1, hits give low values 1.01 | locus YDR335W, strain msn5, hits give low values 1 | locus YDR388W, hits give low values 0.984 | locus YDR392W, strain spt3, hits give low values 0.955 | locus YDR502C, strain sam2, hits give low values 0.977 | locus YEL003W, strain gim4, hits give low values 1.01 | locus YEL037C, strain rad23, hits give low values 1.01 | locus YEL061C, strain CIN8 (second series), hits give low values 1.02 | locus YEL061C, strain CIN8, hits give low values 1 | locus YER015W, strain faa2, hits give low values 1 | locus YER016W, strain bim1, hits give low values 1.01 | locus YER110C, hits give low values 0.958 | locus YER111C, strain swi4, hits give low values 1 | locus YER155C, strain BEM2 (second series), hits give low values 1.03 | locus YER155C, strain BEM2, hits give low values 1.02 | locus YER167W, strain BCK2, hits give low values 0.992 | locus YFR010W, strain ubp6, hits give low values 0.995 | locus YGL078C, strain dbp3, hits give low values 0.965 | locus YGL086W, strain mad1, hits give low values 0.975 | locus YGL167C, strain pmr1, hits give low values 1.01 | locus YGL173C, strain kem1, hits give low values 1.01 | locus YGL227W, strain vid30, hits give low values 1.01 | locus YGL240W, strain doc1, hits give low values 1.03 | locus YGL248W, strain PDE1, hits give low values 1.01 | locus YGL253W, strain hxk2, hits give low values 0.989 | locus YGR078C, strain PAC10, hits give low values 0.989 | locus YGR135W, strain pre9, hits give low values 0.987 | locus YGR229C, strain SMI1, hits give low values 1.01 | locus YGR252W, strain gcn5, hits give low values 0.961 | locus YHR013C, strain ard1, hits give low values 1 | locus YHR027C, strain rpn1, hits give low values 1 | locus YHR030C, strain SLT2, hits give low values 0.999 and 1.02 | locus YHR079C, strain IRE1 (second series), hits give low values 0.984 | locus YHR079C, strain IRE1, hits give low values 0.996 | locus YHR094C, strain hxt1, hits give low values 0.971 | locus YHR129C, strain ARP1, hits give low values 1 | locus YHR142W, strain chs7, hits give low values 0.997 | locus YHR200W, strain rpn10, hits give low values 0.959 | locus YIL066C, strain RNR3, hits give low values 0.968 | locus YIL073C, strain SPO22, hits give low values 0.906 | locus YIL125W, strain kgd1, hits give low values 0.987 | locus YIR030C, strain dcg1, hits give low values 0.981 | locus YJL092W, strain hpr5, hits give low values 1.01 | locus YJL095W, strain BCK1 (second series), hits give low values 1.02 | locus YJL095W, strain BCK1, hits give low values 0.998 and 0.981 | locus YJL115W, strain asf1, hits give low values 1.01 | locus YJL129C, strain trk1, hits give low values 1.03 | locus YJL134W, strain LCB3, hits give low values 1 | locus YJL154C, strain vps35, hits give low values 1.01 | locus YJL164C, strain tpk1, hits give low values 0.989 | locus YJL166W, strain qcr8, hits give low values 1.01 | locus YJL168C, strain set2, hits give low values 0.98 | locus YJL187C, strain SWE1 (second series), hits give low values 0.988 | locus YJL187C, strain SWE1, hits give low values 1.01 | locus YJR043C, strain POL32, hits give low values 0.998 | locus YJR066W, strain TOR1, hits give low values 0.954
